# APEX1 inh = blocks human APE1 abasic DNA cleavage. Potency, µM (titrated, usually from 65.8 µM), without a hit: at the highest dose activity change, negative = inhibition, usual class: inhibitors. AID 2517. actives 0.35% (n = 350,000). recombinant APE1, TAMRA/BHQ-2 abasic DNA cleavage fluorescence. P27695;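 note: plate controls were vehicle for no effect and reference inhibitor for full effect; nearly all actives have a fitted effect of over 55% in size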
# Target sequence (P27695 whole entry, looked up): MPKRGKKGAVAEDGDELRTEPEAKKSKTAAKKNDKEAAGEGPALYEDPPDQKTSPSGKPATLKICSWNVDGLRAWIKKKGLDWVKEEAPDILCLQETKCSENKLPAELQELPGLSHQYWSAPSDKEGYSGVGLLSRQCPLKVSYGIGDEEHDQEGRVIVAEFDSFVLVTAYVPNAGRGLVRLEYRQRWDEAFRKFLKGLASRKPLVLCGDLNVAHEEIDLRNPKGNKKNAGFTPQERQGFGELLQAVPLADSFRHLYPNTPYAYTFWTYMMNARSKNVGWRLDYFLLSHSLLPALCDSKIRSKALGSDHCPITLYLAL
#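 Kinetic fluorescence read (525 ex/598 em nm, three reads 60 s apart) of AP-site incision; signal = third minus first read. Enzyme 0.75 nM, dual-labelled THF duplex 50 nM, compound preincubation 15 min RT.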
# PKM2 act = activators of human pyruvate kinase M2 | P14618 | purified PKM2, Kinase-Glo ATP luminescence, activation; response scale: 0% is enzyme alone, no compound | Potency, µM (highest dose often 57.5 µM), inactives show at the highest dose activation, hits mostly activators | actives 0.34% (n = 260,000); note: nearly all actives have a fitted effect of over 55% in size
#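 Kinase-Glo luminescence reports ATP generated from ADP (0.1 mM) and PEP (0.5 mM) by purified hPK-M2 after 1 h at room temperature, pH 7.2 imidazole buffer; intermediate enzyme activity allows detecting inhibitors and activators.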
# BLM inh = Bloom syndrome helicase (human) inhibition; recombinant BLM DNA unwinding, fluorescence dequenching; Potency, µM (doses to about 56.1 µM), without a hit: at the highest dose activity change, negative = inhibition, most hits filed as inhibitors; P54132; actives 0.2% (n = 350,000);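 note: plate controls were vehicle for no effect and no enzyme for full effect; nearly all actives have a fitted effect of over 35% in size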
# KDM4E inh = JMJD2E (human) inhibition; JMJD2E catalytic domain, FDH-coupled NADH fluorescence (FDH is formaldehyde dehydrogenase); B2RXH2; Potency, µM (top dose mostly 57.1 µM), for the others: top-dose activity change, negative = inhibition, actives largely listed as inhibitors; actives 1.6% (n = 230,000); active = well fitted inhibition curve with a large enough effect, not every such curve was filed as active; inconclusive = small, poorly fitted or top-dose-only effect, or another doubt; inactive = no such curve, though single readings can be large or run the other way;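 note: 0% = wells with enzyme and -100% = buffer wells without enzyme; nearly all actives have a fitted effect of over 50% in size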
# Target sequence (B2RXH2 1-337 limits assumed): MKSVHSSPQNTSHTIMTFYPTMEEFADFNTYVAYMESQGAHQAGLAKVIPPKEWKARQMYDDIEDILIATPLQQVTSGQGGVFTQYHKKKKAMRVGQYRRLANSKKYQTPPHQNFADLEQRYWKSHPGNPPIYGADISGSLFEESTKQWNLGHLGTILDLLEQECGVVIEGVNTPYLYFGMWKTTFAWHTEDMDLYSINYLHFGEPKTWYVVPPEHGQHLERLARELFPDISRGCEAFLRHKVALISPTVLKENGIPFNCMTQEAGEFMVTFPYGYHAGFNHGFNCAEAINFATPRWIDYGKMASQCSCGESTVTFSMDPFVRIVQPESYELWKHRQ
# RECQ1 helicase = RECQ1 (human) helicase inhibition | actives 0.54% (n = 240,000) | P46063 | AID 2549 | Potency, µM (series often up to 57.3 µM), for the others: at the top dose activity, negative = inhibition, most hits filed as inhibitors | RECQ1 DNA unwinding, red fluorescence kinetic read;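 note: plate controls were vehicle for no effect and no enzyme for full effect; nearly all actives have a fitted effect of over 30% in size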
#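 RECQ1T1 50 nM; forked duplex (20 bp + 30-nt ss tails) 200 nM, ATP 2 mM final; pH 8.0, 2 mM MgCl2, 2.5 ug/ml poly(dI-dC); 15 min compound preincubation; discontinuous kinetic read over 2 h at RT.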
# An asterisk follows results filed as active; i = inactive; ? = inconclusive; · = not tested or not shown; [ ] = dose if it differs, or a comment. Many of the other results were omitted from the sample, so hits are more common in it than they were. Unless noted, calls come from the whole dose curve; as a rule, active = well fitted curve in the direction sought with a large enough effect; inconclusive = small, poorly fitted or top-dose-only effect, or another doubt; inactive = no such curve, though single readings can be large; an effect the other way counts as inactive or inconclusive. Unless noted, % is set by controls: 0 for no effect and ±100 for the full control effect; potency is the fitted concentration of half-maximal effect.
SMILES,APEX1 inh,PKM2 act,BLM inh,KDM4E inh,RECQ1 helicase
O=C(N/N=C/c1cc([N+](=O)[O-])ccc1O)Nc1ccccc1,-2%,-3%,-5%,28µM*,i
O=C(O)c1cccc(Cn2c(Cl)c(/C=N/Nc3ccccc3)sc2=O)c1,18%,2%,?,-24%,32µM*
CC1(C)C=C2C(=NN(c3ccccc3)C(N)=C2C#N)CO1,5%,14%,18µM*,·,·
COc1ccc(/C=C2\SC(=S)N(C(Cc3ccccc3)C(=O)O)C2=O)cc1 (stereo not drawn),0%,-1%,-6%,-2%,i
CSc1ccc(S(=O)(=O)N2CCC(C(=O)NCc3ccco3)CC2)cc1,82%,10µM*,-2%,·,·
Cc1noc(C)c1-c1ccc2ncnc(NCc3cccc(C(F)(F)F)c3)c2c1,-7%,·,-10%,·,-9%
CNS(=O)(=O)c1ccc2c(c1)oc(=O)c1cc(S(=O)(=O)NC)ccc12,-5%,1.6µM*,-5%,1%,i
Oc1c(CN2CCCCC2)cc(COCc2ccccc2)c2cccnc12,7%,2%,-7%,-3%,-2%
COc1ccc(Nc2c3c(nc4ccc(NC(=O)/C=C/c5cccc(OC)c5OC)cc24)CCCC3)cc1OC,·,·,0%,·,·
CN1C(=S)N(c2cccnc2)C(=O)/C1=C\c1ccc(N(C)C)cc1,13%,-2%,4%,9%,i
CC1=Nc2ccccc2/C1=C\c1nc(-c2ccccc2)oc1O,-5%,0%,-11%,-8%,-8%
CO[C@H]1COC(=O)CCC[C@@H](C)[C@H](OC)COC(=O)[C@H]2CCCN2C(=O)C/C=C\[C@@H]1C,22%[12.4 µM],·,-6%[12.4 µM],·,i[11.5 µM]
CSCC[C@H](NC(=O)[C@H](CO)NC(=O)[C@H](Cc1ccc(O)cc1)NC(=O)[C@@H](N)CO)C(=O)N[C@@H](CCC(=O)O)C(=O)N[C@@H](Cc1cnc[nH]1)C(=O)N[C@@H](Cc1ccccc1)C(=O)N[C@@H](CCCNC(=N)N)C(=O)N[C@@H](Cc1c[nH]c2ccccc12)C(=O)NCC(=O)N[C@@H](CCCCN)C(=O)N1CCC[C@H]1C(=O)N[C@H](C(=O)NCC(=O)N[C@@H](CCCCN)C(=O)N[C@@H](CCCCN)C(=O)N[C@@H](CCCNC(=N)N)C(=O)N[C@@H](CCCNC(=N)N)C(=O)N1CCC[C@H]1C(=O)N[C@H](C(=O)N[C@@H](CCCCN)C(=O)N[C@H](C(=O)N[C@@H](Cc1ccc(O)cc1)C(=O)N1CCC[C@H]1C(=O)N[C@@H](CC(N)=O)C(=O)NCC(=O)N[C@@H](C)C(=O)N[C@@H](CCC(=O)O)C(=O)N[C@@H](CC(=O)O)C(=O)N[C@@H](CCC(=O)O)C(=O)N[C@@H](CO)C(=O)N[C@@H](C)C(=O)N[C@@H](CCC(=O)O)C(=O)N[C@@H](C)C(=O)N[C@@H](Cc1ccccc1)C(=O)N1CCC[C@H]1C(=O)N[C@@H](CC(C)C)C(=O)N[C@@H](CCC(=O)O)C(=O)N[C@@H](Cc1ccccc1)C(=O)O)C(C)C)C(C)C)C(C)C,2%,·,10%,·,5%
C=CCn1c(SCC(=O)NCc2ccco2)nc2ccccc2c1=O,2%,0%,-7%,-4%,0%
Cc1nc(C/C(=N\Nc2ccccc2)c2ccc(O)cc2O)cs1,-4%,22%,-7%,14µM*,-2%
COc1ccc(-c2noc(CCC(=O)Nc3cccnc3)n2)cc1OC,-4%,8.9µM*,3%,3%,4%
O=C(CSc1nnc(-c2ccc(O)cc2)o1)Nc1cccc(O)c1,-13%[12.4 µM],7.9µM*,-1%,·,·
CCCCCS(=O)(=O)CCCCCCCCCCn1c(-c2ccc(O)cc2)c(C)c2cc(O)ccc21,?,6%,-12%,?,-4%
CC(=O)NC1C(O)O[C@H](C(=O)O)[C@@H](O)[C@@H]1O (stereo partly drawn),2%,·,-3%,·,-12%
Cc1ccc2nc(/C(C#N)=C/c3ccc(O)c(O)c3)[nH]c2c1,6%,-1%,20µM*,·,·
COc1cccc(/C=N/NC(=O)C(=O)N/N=C/c2cccc(OC)c2O)c1O,3%,0%,-6%,?,?
CCN1C(=O)/C(=C2\SC(=S)N(NC(=O)c3ccccc3O)C2=O)c2ccccc21,-1%,2%,0%,25µM*,-6%
COc1ccc(CCNCC(=O)N2C(C)CCCC2C)cc1OC (stereo not drawn),-1%,-6%,-5%,32µM*,-15%
COc1ccc2c(c1)OC(C)(C)C(c1ccccc1)C2c1ccc(OCCN2CCCC2)cc1 (stereo not drawn),·,·,0%,·,·
Cc1noc(-c2ccc(CSCCC(=O)O)cc2)c1NC(=O)OC(C)c1ccccc1Cl (stereo not drawn),-2%,·,0%,·,-11%
SMILES,APEX1 inh,PKM2 act,BLM inh,KDM4E inh,RECQ1 helicase
COc1cccc(/C=N/NC(=O)c2ccoc2C)c1O,2%,-52%,-8%,14µM*,-15%
COc1cccc(NC(=O)Cn2c(CCC(=O)O)ccc2-c2ccc(Cl)cc2)c1,1%,-2%,3%,28µM*,-9%
Cc1c(C(=O)OC2CCCCC2)[nH]c2c1C(=O)CC(c1ccccc1Cl)C2 (stereo not drawn),·,·,0%,·,·
CN(C)C(=O)c1ccc(-c2cc(NCc3cccnc3)ncn2)cc1,4%,·,-1%,·,i
COC(=O)c1cccc(C23CC4(C2)[C@H](CN(Cc2ccc(-c5ccccc5)cc2)[C@@H]4c2ccccc2)C3c2ccc(C(F)(F)F)cc2)c1 (stereo partly drawn),-6%,3%,-6%,20µM*,-1%
c1cc2c3c(cccc3c1)NC1(CCCCC1)N2,0%,-8%,-12%,3.2µM*,7%
Cc1cc(NC(=O)CSc2ccc(-c3ccccc3)nn2)no1,7%,16µM*,-2%,3%,-4%
COc1ccc([C@@H]2CC(=O)c3c(O)cc(O[C@@H]4O[C@H](CO)[C@@H](O)[C@H](O)[C@H]4O[C@@H]4O[C@@H](C)[C@H](O)[C@@H](O)[C@H]4O)cc3O2)cc1,12%,·,-1%,·,-14%
COc1cc(/C=C2\SC(=S)N(NC(=O)c3ccc(O)c(OC)c3)C2=O)ccc1O,1%,·,-14%,·,·
Cc1cc2c(cc1S(=O)(=O)Nc1ccc(F)cc1)n(C)c(=O)c(=O)n2C,19%,2.5µM*,-1%,·,·
Cc1cc(=O)n2nc(N3CCC(C(=O)Nc4ccc(Br)c(C)c4)CC3)sc2n1,·,·,-4%,·,·
CCCCN1CCC[C@H]1CNC(=O)c1cc(C#N)c2ccccc2c1OC,-4%,·,40%,·,-2%
Cc1cc(-c2ccc(C)c(S(=O)(=O)Nc3ccccc3C(F)(F)F)c2)on1,·,·,-4%,·,·
Cc1ccc(S(=O)(=O)Nc2cc(=O)[nH]c(SCC(=O)Nc3cccc(C)c3)n2)cc1,-6%,1%,-8%,-2%,-10%
Cc1ccc(NC(=O)c2ccc(Cl)c(N3C(=O)C=CC3=O)c2)cc1,1%,20µM*,-7%,-3%,-10%
Cc1ccc(CNC(=O)C2c3ccccc3C(=O)N3CCc4ccccc4C23)o1 (stereo not drawn),-3%,10µM*,-20%,?,i
CC(C)(C)c1nnc(N/N=C/c2ccccc2O)n(N)c1=O,2%,4%,0%,28µM*,-18%
CCOc1ccc(Cl)cc1S(=O)(=O)N1CCC(C(=O)NCc2ccccn2)CC1,6%,-3%,2%,·,·
CC(CC(=O)O)Nc1ccccc1O (stereo not drawn),?,0%,-3%,20µM*,i
COc1cc(/C=C2\SC(=O)N(c3cccc(Cl)c3)C2=O)cc([N+](=O)[O-])c1O,2%,7.9µM*,-9%,-10%,i
CCCCCCCCCCCCCC[C@@H](O)[C@@H](O)[C@@H](N)CO,-1%,·,-2%,·,-10%

# Source: PubChem (National Center for Advancing Translational Sciences (NCATS))
